Only some compounds are listed: those with a hit (about 2% of all), similar ones and a draw of the others.
Neddylation inh = blocks human cullin neddylation | TR-FRET cullin neddylation, biochemical | inhibition, % at 25 µM | 0.58% of 360,000 active | AID 651699; in the data active = inhibition above about 36%
Target sequence (P61081 whole entry, looked up): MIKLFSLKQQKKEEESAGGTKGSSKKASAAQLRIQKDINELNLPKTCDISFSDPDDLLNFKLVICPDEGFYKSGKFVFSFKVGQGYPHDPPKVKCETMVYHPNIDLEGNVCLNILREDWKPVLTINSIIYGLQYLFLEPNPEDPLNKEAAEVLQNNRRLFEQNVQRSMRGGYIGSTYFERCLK
Target sequence (Q13564 whole entry, looked up): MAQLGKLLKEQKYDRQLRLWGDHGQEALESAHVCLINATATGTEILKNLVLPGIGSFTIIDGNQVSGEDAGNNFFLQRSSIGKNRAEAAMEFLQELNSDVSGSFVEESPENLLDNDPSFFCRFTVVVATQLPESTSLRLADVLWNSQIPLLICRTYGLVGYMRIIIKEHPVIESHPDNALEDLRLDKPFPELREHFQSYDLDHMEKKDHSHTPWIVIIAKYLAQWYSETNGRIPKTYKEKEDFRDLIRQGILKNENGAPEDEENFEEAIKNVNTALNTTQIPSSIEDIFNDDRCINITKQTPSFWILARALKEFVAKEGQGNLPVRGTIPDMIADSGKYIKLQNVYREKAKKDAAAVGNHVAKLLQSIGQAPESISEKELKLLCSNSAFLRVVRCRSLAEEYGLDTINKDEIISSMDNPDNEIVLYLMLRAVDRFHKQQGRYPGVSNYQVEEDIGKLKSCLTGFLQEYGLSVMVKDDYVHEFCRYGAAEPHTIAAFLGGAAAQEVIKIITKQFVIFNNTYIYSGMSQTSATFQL
ARNT TACC3 PPI = disruptors of human ARNT/TACC3 interaction | Q9Y6A5 | AlphaScreen His-ARNT PAS-B/GST-TACC3 binding, luminescence; TACC3 fragment carries E629A point mutation | inhibition, % at 9.99 µM | 0.66% of 390,000 active | AID 623870;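 active = mean inhibition of replicates at least 50% and at least half of replicates each reaching 50%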;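 also: 0% = complete ARNT plus TACC3 wells and 100% = ARNT alone without TACC3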
sPLA2-III inh = Inhibits HGIII-sPLA2 liposome hydrolysis, primary screen. Q9NZ20. QFRET BODIPY PC-A2 liposome hydrolysis, fluorescence. inhibition, % at 12.2 µM. 0.56% of 370,000 active. AID 743126;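 active = inhibition above mean plus 3 SD of compounds lying within the high and low control bounds, cut at about 19% in these data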;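 also: 0% = median of test compound wells and 100% = no enzyme DMSO wells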
DAGLB inh = blocks human DAGLB lipase activity. Q8NCG7. HEK293T DAGLB membrane lysate, EnzChek fluorogenic substrate. 0.059% of 340,000 active. AID 504411. inhibition, % at 5.17 µM; in the data active = inhibition above about 34%;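 also: 0% = enzyme with vehicle and 100% = wells lacking enzyme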
NadD inh = inhibitors of Staphylococcus aureus NadD. purified NadD enzyme, colorimetric absorbance read-out. inhibition, % at 20 µM. 0.78% of 360,000 active. AID 602399; in the data active = inhibition above about 26%
* hit, by the source's call; · = no result given; + = active, no number.

SMILES	Neddylation inh	ARNT TACC3 PPI	sPLA2-III inh	DAGLB inh	NadD inh
C#CC[N+](C)(C)CCCCCCCC	1	-5	7	1	2
Cc1c(N=Nc2ccc(O)cc2)c(=O)n(-c2ccccc2)n1C	-28	14	3	0	-10
O=C(O)c1cc(-c2ccc(/C=C3\NC(=O)N(c4ccccc4)C3=O)o2)ccc1Cl	43*	13	-7	0	-3
C/C(=N\NC(=O)CCCNc1ccc(C)cc1)c1ccccn1	5	48*	4	1	0
O=C1C(=Cc2cn(-c3ccccc3)nc2-c2ccc(OCc3ccccc3F)cc2)SC(=S)N1CCS(=O)(=O)O	-6	·	-25	·	30*
COc1cccc(NC(=O)N(C)C[C@@H]2Oc3ncc(C#Cc4ccncc4)cc3C(=O)N([C@@H](C)CO)C[C@@H]2C)c1	·	30	·	·	·
O=C(CSCc1ccc(Cl)cc1)Nc1ccc(O)cc1C(=O)O	29	46*	-2	3	-4
O=C1N=C(N2CCN(c3ccccc3)CC2)S/C1=C\c1cn[nH]c1-c1ccccc1	15	-3	-16	11	48*
O=C(N/N=C/c1ccc(Sc2ccccn2)o1)c1cc2ccccc2cc1O	5	4	·	6	62*
CC(=O)c1cccc(NC(=O)c2cc(-c3ccco3)nc3ccccc23)c1	14	5	-5	3	20
CC(C)c1cccc(-c2ccc3c(c2)S(=O)(=O)c2cccc(C(=O)NCc4ccccc4Cl)c2C3=O)c1	-35	2	·	0	34*
CCCCCCCCCCCC1=C(O)C(=O)C=C(O)C1=O	11	18	·	19	37*
Cc1ccc(S(=O)(=O)Nc2ccc3c(c2)C(=O)N([C@@H](C)CO)C[C@@H](C)[C@@H](CN(C)C(=O)CCC(F)(F)F)OCCCC[C@@H](C)O3)cc1	·	7	·	·	·
C[C@H](CO)N1C[C@H](C)[C@H](CN(C)C(=O)C2CCC2)Oc2cc(-c3cncnc3)ccc2S1(=O)=O	·	5	·	·	·
COc1cc(OC)c2cc(C(=O)N/N=C/c3cccc(OC)c3O)[nH]c2c1	14	20	-11	7	18
COc1cc2c(cc1OC)C(c1cc([N+](=O)[O-])ccc1O)NCC2 (configuration not stated)	-4	3	-4	0	-4
COCc1cn(CC[C@@H]2CC[C@@H](NC(=O)Nc3ccc(OC)cc3)[C@@H](CO)O2)nn1	·	2	·	·	·
Cc1noc(C)c1NC(=O)N(C)C[C@@H]1OCCCC[C@@H](C)Oc2ccc(NC(=O)NC(C)C)cc2C(=O)N([C@@H](C)CO)C[C@H]1C	·	4	·	·	·
Cc1c(O)ccc(/C=N/Nc2nc(-c3cccnc3)nc3ccccc23)c1O	3	5	-14	2	36*
N=C(N)c1ccc(N=Nc2c(O)ccc3c2[nH]c2ccccc23)cc1	-16	29	5	19	42*
O=C(CN1CCCC1)N1CCCc2c1c(=O)oc1ccc(OCc3ccccc3)cc21	50*	3	-11	-1	5
Cc1ccccc1N(CC(=O)NC1CCCC1)C(=O)C1(C)CC(=O)N=C2C=CC=CN21 (configuration not stated)	·	-4	7	-1	-1
CC(=O)NC(c1cc(Cl)c2cccnc2c1O)C1CC1 (configuration not stated)	-13	69*	5	4	3
CCN=c1scc(-c2ccccc2)n1/N=C/c1ccccn1	22	61*	·	-13	1
O=C(C[C@H]1C[C@@H]2c3cc(NC(=O)Nc4ccccc4)ccc3O[C@@H]2[C@@H](CO)O1)NC1CCCCC1	·	-4	·	·	·
SMILES	Neddylation inh	ARNT TACC3 PPI	sPLA2-III inh	DAGLB inh	NadD inh
COc1cc(N/N=C/c2ccc(N(C)C)cc2)ncn1	40*	-1	9	5	3
O=C(N/N=C/c1ccccc1Br)c1ccc(CSc2cccc3cccnc23)cc1	37	35	2	-3	27
COc1ccc(OC)c(/C=N\NC(=O)CSc2nnc(CCCc3ccc(OC)c(C)c3)o2)c1	37*	-4	-9	-6	5
COc1cccc(CC(NC(C)=O)C(=O)NC2CCN(c3nc(C)cc(C)c3C#N)CC2)c1 (configuration not stated)	30	-7	0	0	-3
O=C(Cn1cnc([N+](=O)[O-])n1)N/N=C/c1ccccc1O	-22	75*	-2	-2	-2
CCC(C)Nc1nc(-c2ccccn2)nc2ccccc12 (configuration not stated)	4	62*	4	-2	-1
CCC(=O)N(C)C[C@H]1Oc2cc(-c3ccc(OC)cc3)ccc2S(=O)(=O)N([C@H](C)CO)C[C@@H]1C	·	-10	·	·	·
CCOC(=O)c1c(C)[nH]sc1=S	-46	-2	5	0	-4
C[C@H](CO)N1C[C@H](C)[C@H](CN(C)Cc2ccc3c(c2)OCO3)OCCCC[C@H](C)Oc2ccc(NC(=O)Nc3ccc(C(F)(F)F)cc3)cc2C1=O	·	46*	·	·	·
O=C(Nc1ccsc1C(=O)O)c1ccc(Cl)cc1	0	+	-2	3	-7
C[C@@H]1CCCCO[C@H](CN(C)S(=O)(=O)c2ccccc2)[C@H](C)CN([C@@H](C)CO)C(=O)c2cc(NC(=O)Nc3ccc(C(F)(F)F)cc3)ccc2O1	·	-11	·	·	·
COCCn1c(-c2ccc(OC)cc2)cnc1SCC(=O)Nc1cc(C)on1	6	-9	-3	3	0
COc1ccc(NC(=O)Nc2cccc3c2O[C@@H](CN(C)C)[C@@H](C)CN([C@@H](C)CO)C3=O)cc1	·	-2	·	·	·
COc1ccc(NC(=O)N[C@@H]2C=C[C@H](CC(=O)NC3CCC3)O[C@H]2CO)cc1	·	6	·	·	·
CN1CCc2c(sc3c2C(=O)NC(c2ccccc2)N3)C1 (configuration not stated)	23	-2	10	-2	-5
O=C(C[C@H]1CC[C@@H]2[C@H](COC[C@H](O)CN2C(=O)Nc2ccc(Cl)c(Cl)c2)O1)NCc1ccccc1	·	-13	·	·	·
COc1ccc(NS(=O)(=O)c2ccc3c(c2)[C@H]2C=CC[C@H]2[C@@H](c2ccc(C(=O)O)cc2)N3)cc1	-10	16	-4	9	30*
C[C@@H]1CN([C@H](C)CO)C(=O)c2cc(NC(=O)CCC(F)(F)F)ccc2O[C@@H](C)CCCCO[C@@H]1CN(C)C(=O)Cc1ccccc1	·	4	·	·	·
Oc1ccc(/C=N/Nc2nc(-c3cccnc3)nc3ccccc23)c(O)c1	11	26	4	1	39*

Assay outcomes as filed in PubChem BioAssay.
